Source: PubChem BioAssay (Tox21)
Inconclusive results are not listed. The source made the active and inactive calls. Unless noted, calls follow the shape of the dose curve; as a rule, active = well fitted curve in the direction sought with a large enough effect in the repeat runs; inconclusive = weak or mixed curves; inactive = no such curve, though single readings can be large; an effect the other way counts as inactive or inconclusive.

Columns and labels:
[1] = qHTS assay to identify small molecule antagonists of the estrogen related receptor (ERR) signaling pathway from Tox21 library - cell viability counter screen (AID 1224834); also: nearly all actives have a fitted effect of over 30% in size; also: potency is read from the fitted curve at half-maximal effect
Procedure, shortened: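 In this quantitative HTS format, ERR cells receive compounds in DMSO and are incubated for 17.5 h at 37 C. Live-cell protease activity is then detected with CellTiter-Fluor.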

[2] = target: Luciferin 4-monooxygenase (Photinus pyralis) (UniProt P08659); assay: qHTS assay to identify small molecule inhibitors of firefly luciferase (AID 1224835); also: nearly all actives have a fitted effect of over 25% in size
Procedure, shortened: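 Inhibition of purified Photinus luciferase is measured by luminescence. Substrate levels (D-luciferin, ATP) sit at their KM values. Each compound is tested in a concentration series.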

[3] = qHTS assay to identify small molecule agonists of the constitutive androstane receptor (CAR) signaling pathway - cell viability counter screen (AID 1224836); also: nearly all actives have a fitted effect of over 45% in size; also: potency is read from the fitted curve at half-maximal effect
Procedure, shortened: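 Compound titrations (15 concentrations) went onto HepG2-CYP2B6-hCAR cells 4 h after seeding, alongside PK11195 at a final 0.75 uM; a 23 h, 37 C/5% CO2 incubation preceded CellTiter-Fluor viability measurement.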

[4] = qHTS assay to identify small molecule antagonists of the constitutive androstane receptor (CAR) signaling pathway - cell viability counter screen (AID 1224837); also: nearly all actives have a fitted effect of over 45% in size; also: potency is read from the fitted curve at half-maximal effect
Procedure, shortened: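 In quantitative HTS format, compounds at 15 concentrations were applied to HepG2 cells double-transfected with hCAR and CYP2B6-2.2kb under 50 nM CITCO stimulation; live-cell protease activity was read after 23 hr via CellTiter-Fluor.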

[5] = qHTS assay to identify small molecule antagonists of the estrogen related receptor signaling pathway with the pleiotropic PPARgamma coactivator (PGC) from Tox21 10K library - cell viability counter screen (AID 1224840; active = well fitted cell-killing curve with a large enough effect in the repeat runs, not every such curve was filed as active; also: nearly all actives have a fitted effect of over 40% in size; also: potency is read from the fitted curve at half-maximal effect)
Procedure, shortened: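 Viability counter screen, PGC/ERR cells: 17.5 h compound exposure at 37 C, CellTiter-Fluor fluorescence endpoint.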

[6] = qHTS assay to identify small molecule antagonists of the estrogen related receptor signaling pathway with the pleiotropic PPARgamma coactivator (PGC) from Tox21 10K library (AID 1224841; call rule not given here; also: actives are mostly falling curves and most rising ones were filed inactive; nearly all actives have a fitted effect of over 50% in size)
Procedure, shortened: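 In the PGC/ERR line, DMSO solutions of test chemicals are pin-delivered to 2,000 cells/well six hours after dispensing. Following eighteen hours' incubation, One-Glo reagent is added and luminescence recorded.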

[7] = qHTS assay to identify small molecule agonists of the estrogen related receptor signaling pathway with the pleiotropic PPARgamma coactivator (PGC) from Tox21 10K library (AID 1224842); also: nearly all actives have a fitted effect of over 15% in size
Procedure, shortened: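 Luminescence from One-Glo (30 min, room temperature) measured after PGC/ERR cells had 18 h at 37 C with pinned compound (23 nL in DMSO). Cells had been seeded at 2,000 per well and pre-incubated 6 h.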

[8] = target: Thyrotropin receptor (Homo sapiens) (UniProt P16473); assay: qHTS assay to identify small molecule agonists of the thyroid stimulating hormone receptor (TSHR) signaling pathway (AID 1224843; calls by dose curve; also: nearly all actives have a fitted effect of over 45% in size)
Procedure, shortened: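 A cell-based cAMP HTRF format was run in TSHR-transfected HEK293 cells, 800 per well. Treatment: 30 min, room temperature. Detection: 1 h with labelled cAMP and anti-cAMP cryptate. Concentration-response over 15 points, three replicates.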

[9] = qHTS assay to identify small molecule agonists of H2AX (AID 1224845; active = well fitted activation curve with a large enough effect in the signal ratio in the repeat runs, not every such curve was filed as active; the % refers to the signal ratio)
Procedure, shortened: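 Phospho-H2AX Ser139 measured by HTRF (ex 320 nm; em 665 and 620 nm) after 24 hr antibody incubation. Compounds, 15 concentrations, 0.76% DMSO, were applied to CHO-K1 cells for 3hr at 37C before lysis.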

[10] = qHTS assay to identify small molecule agonists of the hypoxia (HIF-1) signaling pathway (AID 1224846; active = well fitted activation curve with a large enough effect in the signal ratio in the repeat runs, not every such curve was filed as active; the % refers to the signal ratio)
Procedure, shortened: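 In ME-180 cells bearing an HRE-bla construct, 17 h treatment with DMSO-dissolved compounds at 37C was followed by CCF4-AM loading to quantify reporter induction.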

[11] = qHTS assay to identify small molecule agonists of H2AX - cell viability counter screen (AID 1224847; calls by dose curve; also: nearly all actives have a fitted effect of over 30% in size; also: potency is read from the fitted curve at half-maximal effect; as to activity change, negative = cytotoxicity: top concentration of the series differs between compounds)
Procedure, shortened: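 Read-out: CellTiter-Glo luminescence, 30 min RT. Cells: wild-type CHO-K1, 1000/well, 10% FBS, plated overnight at 37C. Treatment: 15 concentrations, 3 hr, 37C, 0.76% DMSO.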

[12] = qHTS assay to identify small molecule antagonists of the estrogen related receptor (ERR) signaling pathway from Tox21 library (AID 1224848); also: nearly all actives have a fitted effect of over 50% in size
Procedure, shortened: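 ERR cell line, 2,000 cells/well. 6 h settle, then compound (DMSO) added; 18 h at 37 C; ONE-Glo luminescence after 30 min RT.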

[13] = qHTS assay to identify small molecule agonists of the estrogen related receptor (ERR) signaling pathway from Tox21 library (AID 1224849; calls by dose curve; also: nearly all actives have a fitted effect of over 15% in size); conditions: ERR reporter cell line, ONE-Glo luciferase, 18 h; at 92.4 µM (top of the series) unless noted
Procedure, shortened: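 Reporter cells (ERR, NTP source) treated with Tox21 10K compounds 18 h, 37 C. Readout: ONE-Glo luminescence, 30 min RT.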

[14] = qHTS RealTime-Glo MT Cell Viability Assay in HepG2 cells - 24 hour (AID 1224867); also: nearly all actives have a fitted effect of over 50% in size
Procedure, shortened: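 Cells + NanoLuc/prosubstrate dispensed (600 cells/well) → 5 h at 37 C/5% CO2 → compounds in DMSO transferred → 40 h incubation at 37 C, luminescence read at 0, 8, 16, 24, 32, 40 h.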

[15] = qHTS RealTime-Glo MT Cell Viability Assay in HEK293 cells - 32 hour (AID 1224868); also: nearly all actives have a fitted effect of over 50% in size; also: potency is read from the fitted curve at half-maximal effect; as to activity change, negative = cytotoxic: top concentration of the series differs between compounds
Procedure, shortened: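 Tox21 10K qHTS, HEK293, 600 cells/well, RealTime-Glo reagent co-dispensed with cells; 5 h preincubation, compound by pintool, 37 C, luminescence at 0–40 h.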

[16] = A CellTox Green Cytotoxicity Assay to monitor cytotoxicity in HEK293 cells - 0 hour (AID 1224869); also: nearly all actives have a fitted effect of over 50% in size
Procedure, shortened: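 Homogeneous no-lysis format: HEK293 cell suspension mixed with CellTox Green reagent, seeded, incubated 5 h at 37 C/5% CO2, then dosed by pintool with compound in DMSO.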

[17] = qHTS RealTime-Glo MT Cell Viability Assay in HepG2 cells - 40 hour (AID 1224870); also: nearly all actives have a fitted effect of over 50% in size
Procedure, shortened: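 Real-time viability: cells seeded at 600 per well together with NanoLuc and cell-permeant prosubstrate, compounds added after 5 h incubation. Luminescence tracked at 0, 8, 16, 24, 32 and 40 h of exposure.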

[18] = target: Nuclear receptor subfamily 1 group I member 3 (Homo sapiens) (UniProt Q14994); assay: qHTS assay to identify small molecule antagonists of the constitutive androstane receptor (CAR) signaling pathway (AID 1224838); also: nearly all actives have a fitted effect of over 40% in size
Procedure, shortened: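 CITCO-stimulated (50 nM final) HepG2 cells stably transfected with hCAR and CYP2B6-2.2kb luciferase were exposed to compounds at 15 concentrations for 24 h at 37 C/5% CO2. A luciferase reagent was added and luminescence recorded after 30 min.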

[19] = qHTS assay to identify small molecule agonists of the hypoxia (HIF-1) signaling pathway - cell viability counter screen (AID 1224844; calls by dose curve; also: nearly all actives have a fitted effect of over 50% in size)
Procedure, shortened: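 Same wells as the HIF-1 reporter screen; ME-180 cells carrying HRE-bla, 17 hr treatment at 37C; CellTiter-Glo luminescence read after 30 min at room temperature.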

[20] = target: Nuclear receptor subfamily 1 group I member 3 (Homo sapiens) (UniProt Q14994); assay: qHTS assay to identify small molecule agonists of the constitutive androstane receptor (CAR) signaling pathway (AID 1224839);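 also: HepG2 cells stably carrying human CAR and a CYP2B6 luciferase reporter; nearly all actives have a fitted effect of over 15% in size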
Procedure, shortened: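 In this screen, CAR-driven CYP2B6 promoter activity is measured by luminescence in HepG2-CYP2B6-hCAR cells after 24 h with test compounds and 0.75 uM PK11195 (final concentration).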
% is scaled to controls: 0 for no effect and ±100 for the full control effect.

Chain of Luciferin 4-monooxygenase (Photinus pyralis) (P08659 whole entry, looked up): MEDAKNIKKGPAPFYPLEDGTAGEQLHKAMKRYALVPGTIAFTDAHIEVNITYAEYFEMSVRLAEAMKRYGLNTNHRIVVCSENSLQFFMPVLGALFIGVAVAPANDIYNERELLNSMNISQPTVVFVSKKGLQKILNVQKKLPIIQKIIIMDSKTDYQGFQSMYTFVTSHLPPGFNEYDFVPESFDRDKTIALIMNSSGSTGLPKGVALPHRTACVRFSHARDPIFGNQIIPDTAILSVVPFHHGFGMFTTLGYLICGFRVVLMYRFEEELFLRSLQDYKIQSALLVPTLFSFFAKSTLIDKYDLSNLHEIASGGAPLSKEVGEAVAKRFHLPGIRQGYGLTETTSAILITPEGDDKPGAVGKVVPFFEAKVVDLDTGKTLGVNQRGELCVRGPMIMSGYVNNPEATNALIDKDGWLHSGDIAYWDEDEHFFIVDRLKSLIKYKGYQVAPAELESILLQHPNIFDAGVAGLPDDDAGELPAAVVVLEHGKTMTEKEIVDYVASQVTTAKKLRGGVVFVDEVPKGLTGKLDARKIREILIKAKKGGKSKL
Chain of Nuclear receptor subfamily 1 group I member 3 (Homo sapiens) (Q14994 whole entry, looked up): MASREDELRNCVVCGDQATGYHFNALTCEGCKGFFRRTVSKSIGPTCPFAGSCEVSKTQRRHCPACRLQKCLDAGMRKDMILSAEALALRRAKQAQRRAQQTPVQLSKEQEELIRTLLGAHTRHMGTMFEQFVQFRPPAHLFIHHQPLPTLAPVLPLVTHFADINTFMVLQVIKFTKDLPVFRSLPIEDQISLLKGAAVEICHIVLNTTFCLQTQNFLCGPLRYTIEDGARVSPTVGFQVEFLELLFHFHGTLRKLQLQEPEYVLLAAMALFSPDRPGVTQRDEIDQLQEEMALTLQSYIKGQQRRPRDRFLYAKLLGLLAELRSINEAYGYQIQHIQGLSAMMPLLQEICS
Chain of Thyrotropin receptor (Homo sapiens) (P16473 whole entry, looked up): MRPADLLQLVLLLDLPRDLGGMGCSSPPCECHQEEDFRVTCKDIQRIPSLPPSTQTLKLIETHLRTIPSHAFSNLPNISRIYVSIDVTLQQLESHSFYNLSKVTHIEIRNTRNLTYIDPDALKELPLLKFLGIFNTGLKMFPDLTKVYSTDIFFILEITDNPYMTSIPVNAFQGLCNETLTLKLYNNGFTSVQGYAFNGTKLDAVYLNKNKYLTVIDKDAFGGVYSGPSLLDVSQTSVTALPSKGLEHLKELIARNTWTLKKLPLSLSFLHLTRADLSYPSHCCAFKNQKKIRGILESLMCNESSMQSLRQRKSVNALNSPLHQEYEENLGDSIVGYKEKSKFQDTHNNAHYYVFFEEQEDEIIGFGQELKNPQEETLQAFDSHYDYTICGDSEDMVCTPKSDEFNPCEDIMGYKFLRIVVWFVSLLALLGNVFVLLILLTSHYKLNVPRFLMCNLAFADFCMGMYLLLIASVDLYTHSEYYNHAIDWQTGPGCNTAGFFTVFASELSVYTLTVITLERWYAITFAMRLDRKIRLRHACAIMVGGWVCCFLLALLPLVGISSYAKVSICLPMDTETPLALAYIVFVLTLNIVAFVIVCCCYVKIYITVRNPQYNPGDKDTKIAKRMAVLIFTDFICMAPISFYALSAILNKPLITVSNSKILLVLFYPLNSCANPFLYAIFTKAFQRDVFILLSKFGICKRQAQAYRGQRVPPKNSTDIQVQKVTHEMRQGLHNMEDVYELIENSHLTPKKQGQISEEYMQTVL

CC(CSC(=O)c1ccccc1)C(=O)N1C[C@@H](Sc2ccccc2)C[C@H]1C(=O)O (stereo partly drawn)
inactive: viability change, negative = cytotoxic [1] 7.27% [at 19 µM] | activity change, negative = inhibition [2] 0.3% [at 23.6 µM] | viability change, negative = cytotoxic [3] 5.15% [at 19 µM] | activity change, negative = cytotoxicity [4] 0% [at 19 µM] | viability change, negative = cytotoxic [5] 17.4% [at 19 µM] | activity, negative = inhibition [6] 1.67% [at 19 µM] | activation [7] 0.512% [at 19 µM] | activation [8] -0.691% [at 19 µM] | activation (H2AX phosphorylation) [9] 0.449% [at 31.6 µM] | activation [10] 0.628% [at 15.8 µM] | activity change, negative = cytotoxicity [11] 1.45% [at 31.6 µM] | activity, negative = inhibition [12] -0.558% [at 19 µM] | activity change, positive = activation [13] -0.059% [at 19 µM] | activity change, negative = cytotoxicity [14] 3.68% [at 15.8 µM] | activity change, negative = cytotoxic [15] -4.06% [at 15.8 µM] | cytotoxicity [16] -0.576% [at 15.8 µM] | activity change, negative = cytotoxic [17] 2.68% [at 15.8 µM]

COc1ccc2cccc(CCNC(C)=O)c2c1
inactive: Potency [1] | Potency [2] | Potency [3] | Potency [4] | Potency [18] | Potency [5] | Potency [10] | Potency [11] | Potency [14] | Potency [15] | Potency [16] | Potency [17]

COc1ccc(S(=O)(=O)N2C(=O)[C@@](c3ccccc3OC)(N3C[C@H](O)C[C@H]3C(=O)N(C)C)c3cc(Cl)ccc32)c(OC)c1
inactive: Potency [2] | Potency [18] | Potency [10] | Potency [16]
active: Potency [1] 30.6 µM | Potency [3] 30.6 µM | Potency [4] 24.3 µM | Potency [5] 30.6 µM | Potency [15] 49 µM

O=CC1CC=CCC1 (stereo not drawn)
inactive: Potency [1] | Potency [2] | Potency [3] | Potency [4] | Potency [18] | Potency [8] | Potency [10] | Potency [11] | Potency [14] | Potency [15] | Potency [16] | Potency [17]

CCCCCC[C@@H](O)C/C=C\CCCCCCCC(=O)OC
inactive: Potency [1] | Potency [2] | Potency [3] | Potency [4] | Potency [5] | Potency [6] | Potency [7] | Potency [8] | Potency [19] | Potency [9] | Potency [10] | Potency [11] | Potency [12] | activity change, positive = activation [13] 3.83% | Potency [14] | Potency [15] | Potency [16] | Potency [17]

O=C1C(O)=C(O)C(=O)C(O)=C1O
inactive: Potency [1] | Potency [2] | Potency [3] | Potency [4] | Potency [18] | Potency [20] | Potency [8] | Potency [19] | Potency [9] | Potency [11] | Potency [14] | Potency [15] | Potency [16] | Potency [17]

NCC(=O)O
inactive: viability change, negative = cytotoxic [1] 2.45% [at 19 µM] | activity change, negative = inhibition [2] -0.476% [at 23.6 µM] | viability change, negative = cytotoxic [3] -11.9% [at 19 µM] | activity change, negative = cytotoxicity [4] -8.8% [at 19 µM] | activity, negative = inhibition [18] -5.57% [at 19 µM] | viability change, negative = cytotoxic [5] 0.187% [at 19 µM] | activation [8] -1.56% [at 19 µM] | activation [10] -0.806% [at 15.8 µM] | activity change, negative = cytotoxicity [11] 1.04% [at 31.6 µM] | activity change, negative = cytotoxicity [14] 3.17% [at 15.8 µM] | activity change, negative = cytotoxic [15] 7.53% [at 15.8 µM] | cytotoxicity [16] -0.777% [at 15.8 µM] | activity change, negative = cytotoxic [17] 0.792% [at 15.8 µM]

CCCCCCCCCc1ccc(OCCOCCO)cc1
active: Potency [1] 10.2 µM | Potency [3] 6.44 µM | Potency [4] 5.74 µM | Potency [5] 10.2 µM | Potency [11] 37.6 µM | Potency [15] 1.15 µM
inactive: Potency [2] | Potency [18] | Potency [19] | Potency [16]

O=C(O)C1(C(=O)O)CCC1.[NH2-].[NH2-].[Pt+2]
inactive: Potency [1] | Potency [2] | Potency [3] | Potency [4] | Potency [18] | Potency [8] | Potency [19] | Potency [9] | Potency [11] | Potency [14] | Potency [15] | Potency [16] | Potency [17]
